The source of these data is the OligoGym collection.
Also: reference of the scale not given here.

The first assay has as its target PCTP. The experiment in a line: pooled miR-30 sensor sort-seq; sequence = guide strand. The following applies: shRNA.
Turning to TAACATACTGGTCCCATTGTTT, the sensor-assay potency score (higher = more potent) was -0.841.
As to TTCTTTAACATACTGGTCCCAT, the sensor-assay potency score (higher = more potent) is -0.412.
Still for that read-out and setting: the figure for TAGAGTTCTTTAACATACTGGT is 0.218; for TTGAACTGTAGAAGAAGGCAGC it is -0.297.
Take TACATTTCTAAATATTCTGGGA: the sensor-assay potency score (higher = more potent) was -0.38.
Same read-out and setting: the figure for AAGTCCAGTCTTCTTGTCCAGC is -1.17; for TTGCACAATGGAATGATCGTGT it is 0.345.
Consider TTTGCTAGCTGCCACAGCCATC, for which the sensor-assay potency score (higher = more potent) was -1.46.
As for TTATAGAACACACTTTTCTTCC, the sensor-assay potency score (higher = more potent) is -0.218.
In the case of TTCTTGTTCATAGAGTTCTTTA, the sensor-assay potency score (higher = more potent) is -0.702.
Still for that read-out and setting: the result for TAGAACACACTTTTCTTCCCAG reads 0.135; that for TTCATTATAGAACACACTTTTC, -1.43.

Another assay has as its target PC. The description is as above. Conditions: shRNA.
On to TTGAGGGAGTCAAACACACGGA, for which the sensor-assay potency score (higher = more potent) is 0.00371.
On to TTCTTGACCTCCTTGAACTTGG, for which the sensor-assay potency score (higher = more potent) was -0.463.
TTGTTGAGCACATTCTGCAGGA yielded a sensor-assay potency score (higher = more potent) of 0.211.
For the sequence TTGACCTCCTTGAACTTGGAGC, the sensor-assay potency score (higher = more potent) is -0.629.
The sequence TCTCGCAGCAGGATGTCTCTGA yielded a sensor-assay potency score (higher = more potent) of 0.144.
Same read-out and setting: the result for TTCATCTGCTTTCTGCCGGTGC reads -0.101; that for TTGGTCACATGAACCTTGCGGA, 0.159.
Regarding TTGAAGACCACGTTGTCTGGGT, the sensor-assay potency score (higher = more potent) turned out to be 0.437.
For the sequence TACTGCAGTGAGTACTTGGTGC, the sensor-assay potency score (higher = more potent) is -0.271.
With TTCTCGTCGATGAACTGGGTGT, the sensor-assay potency score (higher = more potent) was -0.428.
In the case of TTGATGTCTATCACCTTCCCAG, the sensor-assay potency score (higher = more potent) is -0.547.
Consider TAGTACTGCAGTGAGTACTTGG, for which the sensor-assay potency score (higher = more potent) was -0.46.

The next assay has as its target PDE12. The description is as above. Conditions: shRNA.
TTGAGGTAGAGGTAGACCCTAA: the sensor-assay potency score (higher = more potent) was -0.795.
Turning to TAACTTAAGTCTCTCACCCTTA, the sensor-assay potency score (higher = more potent) is -0.0358.
As for TAAATCGCTAACTAAATTGAGG, the sensor-assay potency score (higher = more potent) was -0.622.
For the sequence TTGAAGTTTACATATAAGCTTT, the sensor-assay potency score (higher = more potent) is -0.258.
TATCCTTTTAGAAGAGTCCTTT: the sensor-assay potency score (higher = more potent) is 0.141.
On the same count and under the same terms, the figure for TGAAATTGTAGTAAATCGCTAA is 0.612; for TAGTACATAAGCATGATTCATT it is -0.285; for TTCTTTGTGAAGTGGGTCGGAC it is -0.551.
TTGTAGTAAATCGCTAACTAAA: the sensor-assay potency score (higher = more potent) is -1.21.
As for AAATGTAATCTAGACATCCATG, the sensor-assay potency score (higher = more potent) was -1.09.
As to TAACTTCTTCATGACTAGGTAA, the sensor-assay potency score (higher = more potent) was -0.476.
As to TTCACCACAAGCACTTTTCAGC, the sensor-assay potency score (higher = more potent) was -0.0283.

Another assay concerns the target PDE1C. Described as above. Conditions: shRNA.
Sequence AATTGTTTGACCAAAGACCGTA registered a sensor-assay potency score (higher = more potent) of 0.319.
Consider TTTTCCTCTGCTTCCTTCTTGG, for which the sensor-assay potency score (higher = more potent) was -0.143.
As to TTTTCTTTGAATCATTTCCGAT, the sensor-assay potency score (higher = more potent) is -1.12.
